Experimental data: PubChem BioAssay (NCI)
About 83,000 compounds went through this panel and 20% of them were active in at least one assay; those are over-represented in the sample as a whole.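 Testing used 96-well plates and a 48-hour single-concentration exposure. Example: -40 means 40% of the starting cells died.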 Values without a mark were called inactive. Calls of active or inactive are those of the source. The calls were made as follows: active = growth percent below 10; inactive = the rest.

Experiments:
Assay in all cases: NCI-60 one-dose screen, 48 h (100 = growth as untreated, 0 = no growth, -100 = all killed)
Conditions in all cases: 10 µM unless noted
NCI-H23 lung = system: NCI-H23 lung
NCI-H226 lung = system: NCI-H226 lung
NCI-H322M lung = system: NCI-H322M lung
HOP-62 NSCLC = system: HOP-62 NSCLC
NCI-H460 lung = system: NCI-H460 lung
NCI-H522 lung = system: NCI-H522 lung
A549/ATCC NSCLC = system: A549/ATCC NSCLC
786-0 renal = system: 786-0 renal
COLO 205 colon = system: COLO 205 colon
DU-145 prostate = system: DU-145 prostate
K-562 leukemia = system: K-562 leukemia
MALME-3M melanoma = system: MALME-3M melanoma
MDA-MB-231 breast = system: MDA-MB-231 breast
RXF 393 renal = system: RXF 393 renal
SF-268 CNS = system: SF-268 CNS
SF-295 CNS = system: SF-295 CNS
SF-539 CNS = system: SF-539 CNS
UACC-257 melanoma = system: UACC-257 melanoma
M14 melanoma = system: M14 melanoma

Row | Compound | growth (NCI-H23 lung) | growth (NCI-H226 lung) | growth (NCI-H322M lung) | growth (HOP-62 NSCLC) | growth (NCI-H460 lung) | growth (NCI-H522 lung) | growth (A549/ATCC NSCLC) | growth (786-0 renal) | growth (COLO 205 colon) | growth (DU-145 prostate) | growth (K-562 leukemia) | growth (MALME-3M melanoma) | growth (MDA-MB-231 breast) | growth (RXF 393 renal) | growth (SF-268 CNS) | growth (SF-295 CNS) | growth (SF-539 CNS) | growth (UACC-257 melanoma) | growth (M14 melanoma)
1 | O=C(Nc1ccc(Br)cc1)Nc1cccc(Br)c1 | 18.4% | 53.1% | 55.4% | 56.6% | 12.2% | -28.5% (active) | 32.1% | 68.6% | 28.1% | 30.7% | 4.34% (active) | 60.2% | 66.6% | 105% | 69% | 28.1% | 76.6% | 36.3% | 24.1%
2 | OC(CCCCCCCCC(O)CN1CCc2ccccc2C1)CN1CCc2ccccc2C1 (configuration not stated) | 101% | 99.9% | 87.5% | 103% | 108% | 105% | 101% | 94.7% | 101% | 108% | 97.3% | 97.5% | 98% | 110% | 102% | 83.2% | 101% | 98.5% | 109%
3 | CN(C)CCCn1c(=O)c2cc([N+](=O)[O-])ccc2c2cnc3[nH]ccc3c21 | 58.8% | 44.3% | 46.3% | 45.1% | 17.3% | 17.9% | 41.5% | 7.2% (active) | 28% | 50.5% | -32.4% (active) | 68.8% | 65.5% | 56.3% | 45.9% | 43.9% | 50.9% | 87.2% | 67.6%
4 | COc1cnc2c(c1)C(=O)c1c-2n(CCCN2CCCC2)c(=O)c2cc(Cl)ccc12 | 32.5% | 6.56% (active) | 46.6% | 16.2% | -12.9% (active) | 4.02% (active) | 25.3% | -73.1% (active) | 10.4% | 36% | -72% (active) | 70.3% | 62.4% | 30% | 39.2% | 23% | 4.9% (active) | 63.6% | 37.3%
5 | NS(=O)(=O)c1ccc(CCn2c(SCC(=O)N/N=C/c3cccnc3)nc3ccccc3c2=O)cc1 | 93.3% | 83% | 101% | 83.3% | 90.5% | 68.5% | 97.3% | 92.4% | 97.3% | 98.9% | 61% | 81.7% | 98.5% | 93.4% | 89.7% | 85.7% | 104% | 107% | 94.7%
6 | COc1cc(C2CC(c3ccccc3)=NN2C=O)ccc1Oc1nc2c(c(=O)n(C)c(=O)n2C)n1C (configuration not stated) | 79% | 79% | 55.4% | 102% | 91.3% | 91.7% | 61.5% | 98.1% | 105% | 59% | 74.3% | 77.9% | 71.9% | 90.9% | 56.3% | 62.2% | 117% | -27.3% (active) | 69.9%
7 | CCN(CC)CCCC(C)Nc1ccnc2ccc(Oc3ccccc3)cc12 (configuration not stated) | 90.6% | 120% | 72% | 86.6% | 95.2% | 36.2% | 81.6% | 72.3% | 41.4% | 88.6% | 13.7% | -38.6% (active) | 42.5% | 24.5% | 66.2% | 93.7% | -41.3% (active) | -54.1% (active) | -58% (active)
8 | Cc1cccc(/C=N/n2c(-c3ccc(Cl)cc3)nc3c(Br)cc(Br)cc3c2=O)c1 | 29.2% | 37.9% | 53.8% | 33.8% | 29.1% | 38.1% | 31.4% | 51.9% | 46.8% | 66.2% | 65.7% | 70% | 44.9% | 61.3% | 69.9% | 35.4% | 70% | 76.3% | 60.4%
